PubChem BioAssay
The source made the active and inactive calls.

Key:
[1] = system: Plasmodium falciparum Sir2 (PF13_0152, Sir2A); assay: pfSir2 binders on small-molecule microarrays, primary screen, biochemical, small-molecule microarray, 635 nm fluorescence (AID 1098); conditions: small-molecule microarray binding, fluorescence 635 nm; higher = more signal;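 further: score merges spot fluorescence intensity with its signal-to-noise ratio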
[2] = small-molecule microarray binders of probe aDKK1, primary screen, biochemical, biotinylated probe, 635/667 nm fluorescence (AID 1099); conditions: higher = more signal;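 further: score merges 667nm spot fluorescence with signal to noise across triplicate slides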
[3] = small-molecule microarray binders of probe aCHRDL2, primary screen, biochemical, biotinylated probe, 635/667 nm fluorescence (AID 1100); conditions: higher = more signal
[4] = splicing luciferase reporter signal modulators, primary screen, spliceosome inhibition project, cell-based, HEK293, splice +/- reporter (AID 1101); conditions: luminescence, 24 h, higher = more signal, called active from +8 up or from −8 down;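 further: HEK293 cells carrying a splicing-competent luciferase reporter gene; test concentration not given here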
[5] = target: Fibroblast growth factor 10 (Homo sapiens) (UniProt O15520); assay: FGF10 binders on small-molecule microarrays, primary screen, biochemical, small-molecule microarray, 635 nm fluorescence (AID 1102); conditions: FGF10 binding, fluorescence 635 nm, higher = more signal
Fibroblast growth factor 10 (Homo sapiens), sequence (O15520 whole entry, looked up): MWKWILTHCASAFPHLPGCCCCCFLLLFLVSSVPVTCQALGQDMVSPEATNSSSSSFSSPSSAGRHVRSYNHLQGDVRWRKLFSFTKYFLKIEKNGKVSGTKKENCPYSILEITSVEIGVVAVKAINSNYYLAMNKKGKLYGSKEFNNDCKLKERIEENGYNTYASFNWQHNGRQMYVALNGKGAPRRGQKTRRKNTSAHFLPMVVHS

[6] = system: glycogen synthase kinase-3 (GSK3A per assay name; protocol says GSK3B); assay: GSK3 binders on small-molecule microarrays, primary screen, biochemical, small-molecule microarray, 635 nm fluorescence, GSK3A (AID 1103); conditions: small-molecule microarray binding, fluorescence 635 nm; higher = more signal; further: the record names both GSK3A and GSK3B
[7] = target: Epidermal growth factor receptor (Homo sapiens) (UniProt P00533); assay: EGFR binders on small-molecule microarrays, primary screen, biochemical, small-molecule microarray, 635 nm fluorescence (AID 1104); conditions: EGFR binding, higher = more signal;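 further: score merges 667 nm emission intensity with spot signal to noise over triplicate slides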
Epidermal growth factor receptor (Homo sapiens), sequence (P00533 whole entry, looked up): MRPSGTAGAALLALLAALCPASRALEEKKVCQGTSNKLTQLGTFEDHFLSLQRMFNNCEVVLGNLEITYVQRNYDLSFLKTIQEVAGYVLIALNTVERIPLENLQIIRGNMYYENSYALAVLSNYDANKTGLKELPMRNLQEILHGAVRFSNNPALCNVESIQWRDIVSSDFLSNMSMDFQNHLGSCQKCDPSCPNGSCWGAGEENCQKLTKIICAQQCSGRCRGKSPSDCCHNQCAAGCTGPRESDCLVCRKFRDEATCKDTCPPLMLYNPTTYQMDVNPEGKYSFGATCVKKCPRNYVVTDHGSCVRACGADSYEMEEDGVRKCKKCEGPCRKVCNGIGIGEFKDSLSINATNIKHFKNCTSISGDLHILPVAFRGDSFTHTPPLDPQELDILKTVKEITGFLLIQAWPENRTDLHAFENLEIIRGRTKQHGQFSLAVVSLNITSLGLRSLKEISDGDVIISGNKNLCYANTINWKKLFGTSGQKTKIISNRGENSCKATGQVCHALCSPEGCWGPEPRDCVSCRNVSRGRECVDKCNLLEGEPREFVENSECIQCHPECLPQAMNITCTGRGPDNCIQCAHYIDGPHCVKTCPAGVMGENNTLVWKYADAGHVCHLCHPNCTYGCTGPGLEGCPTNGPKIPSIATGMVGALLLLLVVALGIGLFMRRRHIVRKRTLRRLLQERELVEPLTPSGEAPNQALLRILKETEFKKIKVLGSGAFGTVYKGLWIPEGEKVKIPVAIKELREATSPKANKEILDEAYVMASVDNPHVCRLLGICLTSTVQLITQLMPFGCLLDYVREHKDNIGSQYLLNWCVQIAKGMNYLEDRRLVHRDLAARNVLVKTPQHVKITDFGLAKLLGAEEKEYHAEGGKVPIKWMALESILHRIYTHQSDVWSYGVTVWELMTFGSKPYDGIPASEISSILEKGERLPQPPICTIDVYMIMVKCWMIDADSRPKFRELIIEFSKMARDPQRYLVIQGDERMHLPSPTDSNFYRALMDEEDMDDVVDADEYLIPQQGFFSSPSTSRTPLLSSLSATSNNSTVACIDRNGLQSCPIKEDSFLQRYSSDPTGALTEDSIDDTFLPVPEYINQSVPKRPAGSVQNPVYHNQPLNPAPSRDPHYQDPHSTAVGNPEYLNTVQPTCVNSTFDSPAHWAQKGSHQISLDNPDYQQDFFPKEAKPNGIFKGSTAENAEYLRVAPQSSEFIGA

[8] = target: Follistatin-related protein 3 (Homo sapiens) (UniProt O95633); assay: FSTL3 binders on small-molecule microarrays, primary screen, biochemical, small-molecule microarray, 635 nm fluorescence (AID 1105); conditions: FSTL3 binding, higher = more signal;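 further: score merges emission near 667 nm and signal to noise per printed spot across three slides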
Follistatin-related protein 3 (Homo sapiens), sequence (O95633 whole entry, looked up): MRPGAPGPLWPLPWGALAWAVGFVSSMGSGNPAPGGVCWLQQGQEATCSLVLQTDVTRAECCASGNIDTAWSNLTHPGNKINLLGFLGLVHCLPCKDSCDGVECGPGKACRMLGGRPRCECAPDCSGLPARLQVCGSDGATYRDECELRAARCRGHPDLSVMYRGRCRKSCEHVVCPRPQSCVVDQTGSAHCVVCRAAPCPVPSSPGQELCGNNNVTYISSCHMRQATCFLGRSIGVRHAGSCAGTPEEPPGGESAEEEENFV

[9] = target: Dickkopf-related protein 1 (Homo sapiens) (UniProt O94907); assay: DKK1 binders on small-molecule microarrays, primary screen, biochemical, small-molecule microarray, 635 nm fluorescence scan (AID 1106); conditions: DKK1 binding, higher = more signal;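 further: score merges emission near 667 nm with signal to noise over three replicate slides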
Dickkopf-related protein 1 (Homo sapiens), sequence (O94907 whole entry, looked up): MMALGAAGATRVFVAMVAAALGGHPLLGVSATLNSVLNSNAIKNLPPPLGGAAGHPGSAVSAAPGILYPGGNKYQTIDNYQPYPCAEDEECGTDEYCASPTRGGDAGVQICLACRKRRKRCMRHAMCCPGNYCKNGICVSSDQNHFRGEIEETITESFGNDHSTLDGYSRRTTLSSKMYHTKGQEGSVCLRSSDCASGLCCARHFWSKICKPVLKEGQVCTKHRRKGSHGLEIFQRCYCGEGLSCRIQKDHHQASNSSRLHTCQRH

[10] = system: Inhibin beta A chain (activin A); assay: INHBA (activin A) binders on microarrays, primary screen, biochemical, small-molecule microarray, 635 nm fluorescence scan (AID 1107); conditions: small-molecule microarray binding, higher = more signal;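 further: mouse activin A protein probed at 4.33 µg/mL on printed slides; score merges bound-protein fluorescence near 667 nm with spot signal-to-noise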
[11] = system: Human papillomavirus type 1a protein E7 (residues 44-93); assay: HPV1a E7 fragment binders on microarrays, primary screen, biochemical, small-molecule microarray, residues 44-93, 635 nm fluorescence (AID 1108); conditions: small-molecule microarray binding, fluorescence 635 nm; higher = more signal;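 further: E7 fragment applied at 1 µg/mL in TBST for 1 h at 4 C; score combines spot fluorescence with its signal to noise ratio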
[12] = modulators of HCV replicon luciferase signal, primary screen, HCV replication inhibitor project, Huh7 cells, luciferase reporter (AID 1109); conditions: 48 h, higher = more signal;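 further: huh7 hepatoma cells harbouring a luciferase neomycin HCV replicon reporter; luciferase luminescence as measure of HCV replicon replication; test concentration not given here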
[13] = target: Left-right determination factor 2 (Homo sapiens) (UniProt O00292); assay: LEFTY2 binders on small-molecule microarrays, primary screen, biochemical, small-molecule microarray, 635 nm fluorescence scan (AID 1110); conditions: LEFTY2 binding, higher = more signal
Left-right determination factor 2 (Homo sapiens), sequence (O00292 whole entry, looked up): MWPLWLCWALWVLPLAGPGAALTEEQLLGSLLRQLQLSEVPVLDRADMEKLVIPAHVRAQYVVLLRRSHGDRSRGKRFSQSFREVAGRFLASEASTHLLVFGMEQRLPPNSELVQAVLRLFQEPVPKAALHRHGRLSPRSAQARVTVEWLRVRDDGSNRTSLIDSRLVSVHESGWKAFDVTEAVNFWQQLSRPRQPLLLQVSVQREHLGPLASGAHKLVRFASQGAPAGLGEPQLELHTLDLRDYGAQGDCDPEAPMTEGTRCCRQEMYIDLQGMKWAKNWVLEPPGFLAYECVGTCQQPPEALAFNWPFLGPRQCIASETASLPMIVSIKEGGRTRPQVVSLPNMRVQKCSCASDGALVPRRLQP

[14] = target: Calmodulin-1 (Homo sapiens) (UniProt P0DP23); assay: CALM1 binders on microarrays, EGTA buffer, profiling panel, biochemical, small-molecule microarray, Cy5-labelled CALM1 (AID 1111); conditions: Cy5-CALM1 binding fluorescence, higher = more signal;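 further: labelled calmodulin applied in Tris saline Tween buffer holding calcium plus EGTA and DTT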
[15] = target: Calmodulin-1 (Homo sapiens) (UniProt P0DP23); assay: calcium-bound CALM1 binders on microarrays, profiling panel, artefact control for SMM control-protein annotation, biochemical, small-molecule microarray, Cy5-labelled CALM1, plus calcium (AID 1112); conditions: Cy5-CALM1 binding fluorescence, higher = more signal;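 further: score merges spot fluorescence with signal to noise from triplicate slides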
[16] = small-molecule microarray binders of probe aWnt5a, primary screen, biochemical, biotinylated probe, 635/667 nm fluorescence (AID 1113); conditions: higher = more signal;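 further: score merges 667 nm fluorescence intensity with signal-to-noise per printed feature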
[17] = small-molecule microarray binders of probe aShh, primary screen, biochemical, biotinylated probe, 635/667 nm fluorescence (AID 1114); conditions: higher = more signal;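 further: probe is biotin-labelled aShh protein from a stem cell growth factor screen; measures binding of labelled protein to compounds printed on the slide; score merges feature fluorescence at 667 nm with signal-to-noise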
[18] = small-molecule microarray binders of probe aNog, primary screen, biochemical, biotinylated probe, 635/667 nm fluorescence (AID 1115); conditions: higher = more signal;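 further: probe is biotinylated aNog protein used at 0.15 µg/mL for 1 h at 4 C; z-score combines 667 nm fluorescence of each spot with its signal to noise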
[19] = target: Torsin-1A-interacting protein 1 (Homo sapiens) (UniProt Q5JTV8); assay: LAP1 binders from COS7 cell lysate, primary screen, small-molecule microarray, 635/667 nm fluorescence (AID 1116); conditions: COS7-hLAP1 lysate binding, 635 nm fluorescence, higher = more signal
Torsin-1A-interacting protein 1 (Homo sapiens), sequence (Q5JTV8 whole entry, looked up): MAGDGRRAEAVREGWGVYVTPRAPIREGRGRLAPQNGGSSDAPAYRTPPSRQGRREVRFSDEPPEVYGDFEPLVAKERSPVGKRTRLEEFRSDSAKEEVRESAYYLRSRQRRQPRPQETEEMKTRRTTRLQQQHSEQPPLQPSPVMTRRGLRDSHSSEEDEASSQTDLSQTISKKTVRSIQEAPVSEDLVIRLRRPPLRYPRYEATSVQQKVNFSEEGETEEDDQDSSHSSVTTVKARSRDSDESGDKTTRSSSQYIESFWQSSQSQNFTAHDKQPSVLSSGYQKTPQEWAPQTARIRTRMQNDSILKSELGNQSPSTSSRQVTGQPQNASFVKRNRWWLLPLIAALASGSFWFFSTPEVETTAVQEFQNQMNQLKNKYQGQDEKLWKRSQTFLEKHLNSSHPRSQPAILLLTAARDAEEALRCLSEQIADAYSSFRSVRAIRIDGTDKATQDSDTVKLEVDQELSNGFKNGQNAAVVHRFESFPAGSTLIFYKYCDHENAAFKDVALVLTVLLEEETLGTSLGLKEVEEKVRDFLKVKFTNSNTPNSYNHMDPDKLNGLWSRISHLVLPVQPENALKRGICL

[20] = target: Alpha-bungarotoxin (Bungarus multicinctus) (UniProt P60615); assay: alpha-bungarotoxin binders on microarray, profiling panel, artefact control for SMM control protein annotation, biochemical, small-molecule microarray, Alexa647 label, 635/667 nm fluorescence (AID 1117); conditions: alpha-BTX-A647 binding fluorescence, higher = more signal
Alpha-bungarotoxin (Bungarus multicinctus), sequence (P60615 whole entry, looked up): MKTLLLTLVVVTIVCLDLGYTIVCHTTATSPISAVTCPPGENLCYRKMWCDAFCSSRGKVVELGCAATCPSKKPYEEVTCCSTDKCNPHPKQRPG

| SMILES | composite z-score [1] | composite z-score [2] | composite z-score [3] | z-score [4] | composite z-score [5] | composite z-score [6] | composite z-score [7] | composite z-score [8] | composite z-score [9] | composite z-score [10] | composite z-score [11] | z-score [12] | composite z-score [13] | composite z-score [14] | composite z-score [15] | composite z-score [16] | composite z-score [17] | composite z-score [18] | composite z-score [19] | composite z-score [20] |
| --- | --- | --- | --- | --- | --- | --- | --- | --- | --- | --- | --- | --- | --- | --- | --- | --- | --- | --- | --- | --- |
| COC(=O)[C@H](C)NC(=O)CCC1CC(OC(=O)NCc2ccc3c(c2)OCO3)CC2(CCCC(COC(=O)NCC3CCCCC3)O2)O1 (stereo not given in full) | 0.74 | -0.21 | -0.647 | 0.507 (inactive) | 1.29 | 0.98 | 0.621 | 1.07 | 0.822 | -0.144 | 1.37 | -1.48 | 0.764 | 0.369 | -0.0553 | 0.0775 | -0.138 | 0.656 | 0.173 | 0.54 |
| CCc1cc2c(nc1CC)CCN(CCC(C)=NO[C@H](C)c1cn([C@@H]3COC[C@H]3O)nn1)C2 | 0.346 | -0.156 | -0.334 | 0.212 (inactive) | 0.189 | 0.229 | 0.545 | 0.433 | 0.611 | 0.468 | -0.236 | -0.53 | 0.368 | -0.433 | -0.931 | -0.0479 | 0.0723 | -0.172 | 0.651 | 0.173 |
| COc1cccc([C@H]2Oc3ccc(OC)cc3C(=NOC[C@@H](C)[C@H](OCc3ccccc3)C(C)C)[C@@H]2O)c1 | -0.0088 | 0.197 | 0.101 | -0.171 (inactive) | 0.325 | 0.332 | -0.168 | 0.242 | 0.304 | 0.0185 | 0.274 | -2.55 | 0.476 | -0.0749 | 0.619 | -0.206 | -0.0858 | 0.2 | 0.251 | 0.452 |
| C=COC[C@@H]1CN2[C@@H](CC[C@@H](C)[C@@H]2c2ccc(Br)cc2)C(=O)O1 | 0.0845 | -0.319 | -0.0905 | -0.589 (inactive) | -0.472 | -0.413 | -0.46 | -0.46 | -0.0521 | 1.47 | -0.0205 | -0.0522 | -0.0429 | -0.941 | -1.26 | -0.124 | 0.0284 | -0.0079 | -0.111 | 0.259 |
| Cc1ccc(S(=O)(=O)N[C@H]2COC(=O)CC=C[C@@H](C)COC(=O)CC=C[C@@H]2C)cc1 | 0.549 | -0.789 | -1.26 | 0.597 (inactive) | 0.813 | 0.448 | 0.823 | 1.4 | 2.04 | 1.36 | -0.572 | 0.391 | 0.449 | -0.606 | -1.24 | -0.12 | -0.153 | -0.222 | 0.163 | -0.361 |
| COC(=O)[C@@H]1CC[C@H](C)[C@@H](c2ccc(C)cc2)N1C(=O)c1ccc(C=NO[C@@H](C)c2cn([C@H](CO)Cc3ccccc3)nn2)cc1 | 1.03 | -0.0212 | -0.925 | -0.746 (inactive) | 1.09 | 1.16 | 0.797 | 1.17 | 1.22 | -0.116 | 1.3 | -2.25 | 0.785 | -0.0062 | -0.388 | 0.116 | -0.0146 | -0.0554 | 0.641 | 0.51 |
| CCCCC#C[C@@H]1C=C[C@H](Oc2ccc(C(=O)OC)cc2)[C@@H](COC(=O)OCC)O1 | 0.716 | 0.015 | -0.334 | 0.545 (inactive) | 0.785 | 0.277 | 0.385 | 1.05 | 0.414 | 0.273 | 0.42 | -3.22 | 0.494 | -0.184 | -0.581 | -0.0735 | -0.2 | 0.129 | 1.19 | 0.807 |
| CC(C)=CCCC(C)=CCON=C1C[C@@H](O)[C@@H](O)[C@@H]2[C@@H]3C(=O)N(Cc4ccccc4)C(=O)[C@@H]3CC[C@@H]12 | 0.786 | -0.382 | -1.12 | -0.216 (inactive) | 1.14 | 0.279 | 0.696 | 0.955 | 1.04 | 1.09 | 0.209 | 0.45 | 1.08 | -0.488 | -1.32 | -0.154 | -0.214 | -0.0709 | 0.712 | 0.398 |
| CC(CCN1CCCCc2nc(C)c(C)cc21)=NOC[C@@H](C)[C@H](OCc1ccccc1)C(C)C | -0.399 | -0.624 | -0.579 | -1.22 (inactive) | -1.78 | -1.03 | -1.77 | -2.25 | -0.991 | 0.736 | -0.824 | -0.876 | -1.47 | -1.74 | -1.8 | -0.335 | -0.428 | -0.803 | -1.07 | -2.21 |
| CO[C@@H]1COC(=O)[C@H](CCSC)NC(=O)CC=C[C@@H](C)COC(=O)[C@H](C)NC(=O)CC=C[C@H]1C | 0.931 | -0.34 | -0.833 | 0.0885 (inactive) | 0.816 | 0.856 | 0.953 | 1.1 | 1.19 | -0.0263 | 0.677 | -0.62 | 1.19 | -0.886 | -1.04 | -0.0179 | -0.221 | -0.0604 | -0.185 | -0.155 |
| O=C1C[C@@H](O)[C@@H](O)[C@@H]2[C@@H]3C(=O)N(c4cccc(Oc5ccccc5)c4)C(=O)[C@@H]3CC[C@H]12 | 0.326 | -0.18 | -0.709 | 0.218 (inactive) | 0.595 | 0.572 | 0.573 | 0.814 | 0.846 | -0.173 | -0.252 | 0.33 | 0.43 | 0.118 | -0.294 | -0.128 | -0.366 | -0.341 | 0.132 | 0.62 |
| CCCNC(=O)OC[C@H]1O[C@H](CCON=Cc2ccc(C(=O)N3[C@H](c4ccc(C)cc4)[C@@H](C)CC[C@H]3C(=O)OC)cc2)C=C[C@@H]1Oc1ccc(OC)cc1 | 0.463 | -0.186 | -0.0627 | -0.357 (inactive) | 0.523 | 0.581 | 0.417 | 0.355 | 0.0399 | 0.446 | 0.993 | -1.85 | 0.534 | 0.263 | -0.0711 | 0.111 | -0.493 | -0.0234 | 0.943 | 0.497 |
